# Cycloheximide cs: affects cycloheximide protein synthesis inhibition readout, counter-screen. max response, %. 300,000 tested, 12% active. AID 2314. cell reporter, cycloheximide protein synthesis inhibition counterscreen; in the data active = max response mostly above about 13%, no sharp cut-off; inactive = mostly below about 14%; also: read at 38.3 µM for the half of the compounds with a filed dose; 0% is about no effect
# Pf growth 48h: inhibits P. falciparum growth in the first generation, 48 h. 310,000 tested, 5.9% active. Potency, µM (highest dose often 28.7 µM), inactives show top-dose activity change, negative = inhibition, most hits filed as inhibitors. P. falciparum luciferase growth in erythrocytes, 48 h. AID 504832; also: potency is read from the fitted curve at half-maximal effect; % is scaled to controls: 0 for no effect and ±100 for the full control effect
#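 Here the parasites carry a stable luciferase gene and grow inside erythrocytes in Albumax-based RPMI medium with compound for one erythrocytic cycle. Activity is scored as loss of luminescent signal.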
# Pf growth 96h: P. falciparum growth inhibition at 96 hour, primary screen for plastid delayed-death inhibitors; P. falciparum luciferase reporter growth, 96 h; Potency, µM (series often up to 28.7 µM), inactives show at the top dose activity change, negative = inhibition, hits mostly inhibitors; 320,000 tested, 6.9% active; also: potency is read from the fitted curve at half-maximal effect; % is scaled to controls: 0 for no effect and ±100 for the full control effect
#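 Luminescence readout: decreased luciferase signal marks inhibited growth of reporter-expressing P. falciparum in infected red cells (2% hematocrit, 0.05% parasitemia final), exposed to compound two generations (96 h, 37 C, 5% CO2).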
# Shiga inhibitor: blocks Shiga toxin action in Vero cells; Vero cells, Shiga toxin protein synthesis inhibition reporter; inhibition, % at 38.7 µM; 290,000 tested, 9.2% active; in the data active = inhibition mostly above about 28%, no sharp cut-off; inactive = mostly below about 43%; also: 0% is about no effect
# An asterisk follows results filed as active; ? = inconclusive; . = not tested or not shown; + = active, no number; [ ] = remark or other dose. Most compounds without a hit are left out; they make up all but 21% or so of the library. Unless noted, calls follow the shape of the dose curve; as a rule, active = well fitted inhibition curve with a large enough effect; inconclusive = small, poorly fitted or top-dose-only effect, or another doubt; inactive = no such curve, though single readings can be large or run the other way.
SMILES,Cycloheximide cs,Pf growth 48h,Pf growth 96h,Shiga inhibitor
O=C1NC(=Nc2ccccc2Cl)SC1(CO)CO,-2,-3%,13µM*,-8
COc1cc(C(CCN2CCCCC2)c2c(OC)cc(OC)c3c(C)cc(=O)oc23)cc(OC)c1OC (configuration not stated),-5,8.3µM*,9.3µM*,4
O=[N+]([O-])c1cccc(CNc2ccc3c(c2)CCC3)c1,19,5%,-24%,+
O=C(COc1ccc2ccccc2c1)N1CCCC1,40*,-24%,20%,79*
CCOc1ccc(NC(=O)CN2CCN(CC(=O)Nc3ccc(N(C)C)cc3)CC2)cc1,25*,39%,-9%,81*
Cc1ccc(C)n1CCN1CCN(C(=O)CSc2nc3ccccc3nc2N2CCOCC2)CC1,-1,12µM*,-1%,12
COc1ccccc1N1CCN(C(=O)NCc2cccc(C(F)(F)F)c2)CC1,-2,3%,-5%,-8
COc1ccccc1C(=O)NNC(=O)c1ccccc1Br,13*,10%,10µM*,.
COc1ccc(OCC(=O)O/N=C(\N)Cc2ccc(Cl)cc2Cl)cc1,-3,.,?,-8
CCOc1ccc(NC(=O)CN(C)C(=O)c2ccccc2OCc2c(C)noc2C)cc1OCC,.,-18%,-1%,.
CCc1ccc(N2CC(C(=O)OCC(=O)c3c(N)n(CC(C)C)c(=O)n(C)c3=O)CC2=O)cc1 (configuration not stated),.,3%,?,.
CC[C@@H]1CC=C[C@H]2[C@H]1C(=O)N(Cc1ccccc1)[C@H]2c1ccc2ccccc2c1,6,13µM*,?,14
Cc1cc(Nc2ccccc2)n(-c2ccccc2)n1,-3,-13%,29%,-11
CS(=O)(=O)c1ccc([C@@H](O)[C@@H](CO)NC(=O)C(Cl)Cl)cc1,.,?,4.7µM*,.
CN(C)c1cc[n+](CCC(=O)Nc2cccc([N+](=O)[O-])c2N)cc1,1,?,3.3µM*,-2
CC(C(=O)NCCC1=CCCCC1)c1ccc([N+](=O)[O-])cc1 (configuration not stated),-1,-9%,3%,-3
CCOc1ccccc1N(CC(=O)NC1CCCCC1)S(=O)(=O)c1ccccc1,-2,?,?,-5
O=C(NCCCCc1ccccc1)c1ccc(Br)cc1,38*,0%,?,56*
CCCc1nc2ccccc2c(=O)n1CC(=O)c1ccc(F)cc1,1,.,17%,-3
CC12CCC(=O)N1C(C(=O)NCc1ccccc1Cl)CS2 (configuration not stated),.,8%,35%,.
COc1ccc(OCC2CCCN(Cc3nc(CC4CC4)no3)C2)cc1 (configuration not stated),19*,17%,?,24
CCCN1CCN(CC(=O)Nc2nnc(CC)s2)CC1,1,16%,?,-4
Cc1cc(OCC(=O)Nc2cccnc2)c2c(C)c(C)c(=O)oc2c1,-1,51%,45%,13
COc1ccc(CCC(=O)OCC(=O)N(CC(C)C)c2c(N)n(Cc3ccccc3)c(=O)[nH]c2=O)cc1,.,3%,8%,.
CCCOc1ccccc1C(=O)Nc1ccc(S(=O)(=O)N2CCN(C)CC2)cc1,1,?,-22%,-18
SMILES,Cycloheximide cs,Pf growth 48h,Pf growth 96h,Shiga inhibitor
C/C(N)=C(/C#N)C(=O)CSc1nn(-c2ccc(Cl)cc2)c(=S)s1,47*,?,?,72*
CC(OC(=O)CCN=C1NS(=O)(=O)c2ccccc21)C(=O)Nc1ccc(F)cc1 (configuration not stated),.,11%,26%,.
COc1ccc(-c2cnc3n2CCCCC3)cc1,8,10%,-26%,11
CCOC(=O)c1cc(-c2csc(COc3ccc(Cl)cc3)n2)on1,-2,-6%,-1%,-8
CC[N+]1(C)CC2CCC(C)(C1)C2(C)C (configuration not stated),1,22%,?,4
Cc1noc(/C=C/N(C)C)c1S(=O)(=O)N1CCCC(C(=O)N2CCCCC2)C1 (configuration not stated),-2,9.3µM*,-5%,-3
CCc1ccc(OCCCC(=O)Nc2ccc(N3CCOCC3)cc2)cc1,2,-18%,7.4µM*,1
CC1(C)Oc2ccc3ccc(=O)oc3c2/C(=C/Nc2cccc(O)c2)C1=O,1,13µM*,81%,-17
Cc1cccc(-n2ncc3c(N(C)Cc4ccccc4)ncnc32)c1,57*,72%,99%,97*
Cc1ccc(S(=O)(=O)N(C)C)cc1NC(=O)COC(=O)c1ccc2c(c1)NC(=O)CS2,-1,11%,7%,13
CC1(c2ccccn2)Nc2ccccc2-c2nc3ccccc3n21 (configuration not stated),15,1.7µM*,9%[5.75 µM],27
O=C(Nc1ccnn1C1CCN(CCCc2ccccc2)CC1)c1ccccc1Cl,-1,-27%,?,-13
OC(CN1CCCCC1)Cn1c2ccccc2c2cc(Br)ccc21 (configuration not stated),-3,12µM*,9.3µM*,-4
O=C(Nc1ccc(N2CCOCC2)cc1)NC1CCCCC1,18*,?,32%,67*
O=C(Cn1c(=O)n(Cc2ccco2)c(=O)c2ccccc21)Nc1cccc(Cl)c1,23*,?,?,31*
CCN(C(=O)Cc1c(C(=O)O)[nH]c2ccccc12)c1cc(OC)ccc1OC,-2,?,7.4µM*,4
COC(=O)c1c(NC(=O)CCl)sc(C(=O)N2CCOCC2)c1C,-10,?,13%,-17
COc1ccc(/C=C/C(=O)O)cc1O,.,9%,2%,.
Cn1c(CNC(=O)C(Cc2ccccc2)NC(=O)c2cccc(F)c2)cc(=O)n(C)c1=O (configuration not stated),-3,-9%,64%,-7
CC1c2ccsc2CCN1S(=O)(=O)c1ccccc1 (configuration not stated),0,-4%,-8%,2
CCN(CC)S(=O)(=O)c1ccc(N(C)C)c(NC(=O)C2CCCC2)c1,-3,-23%,5%,-14
COc1ccc(S(=O)(=O)N2CCC(C(=O)N[C@@H](C)C(=O)NCc3ccccc3OC)CC2)cc1,23,-1%,-68%,-9
CS[C@@H]1SC[C@H]2C(=O)N(C)C(C(C)C)C(=O)OC[C@@H](NC(=O)c3cnc4ccccc4n3)C(=O)N[C@@H](C)C(=O)N(C)[C@H]1C(=O)N(C)C(C(C)C)C(=O)OC[C@@H](NC(=O)c1cnc3ccccc3n1)C(=O)N[C@@H](C)C(=O)N2C (some centres not stated),-11,.,.,-3
COC(=O)[C@@]1(Cc2ccc(OC)cc2)[C@@H]2C(=CC(=O)[C@H]2CC(=O)C(=O)N2CCCC2)CN1C(=O)c1ccccc1,-4,10µM*,?,-17
CC(C)c1ccc(S(=O)(=O)c2cn(Cc3ccc(F)cc3)c3cc4c(cc3c2=O)OCO4)cc1,-4,?,-5%,-10
COc1cc(C(C)=O)ccc1OCC(=O)c1cc(C)n(C2CC2)c1C,14,?,12µM*,9
C/C(=N\NC(=O)COc1ccc([N+](=O)[O-])cc1)C(C)(C)C,-2,-5%,32%,-11
COCCn1c(C)cc(C(=O)COC(=O)Cc2n[nH]c(=O)c3ccccc23)c1C,.,?,-9%,.
CN(Cc1cccc2cnccc12)C(=O)c1cc(COc2ccc(F)cc2Cl)on1,23*,?,-1%,32

# Bioassay records deposited in PubChem by National Center for Advancing Translational Sciences (NCATS).
